Screens: PubChem, several laboratories
Rows were chosen to be rich in hits. Some 1.5% of all compounds tested hit in one or more screens of this group.
LANA-H2A inh: blocks KSHV LANA binding to histone H2A/H2B | Q9QR71 | cell-free LANA-H2A/H2B peptide, fluorescence polarization | inhibition, % (no concentration beside the values) | 0.6% of 320,000 active | AID 2629; in the data active = inhibition mostly above about 10%, no sharp cut-off; inactive = mostly below about 6.7%
eLon inh: E. coli protease La inhibition. P0A9M0. purified E. coli Lon protease, fluorescence polarization. inhibition, % at 7.94 µM. 0.42% of 360,000 active. AID 602123; in the data active = inhibition above about 13%, passing the limit was not always enough
Target sequence (P0A9M0 whole entry, looked up): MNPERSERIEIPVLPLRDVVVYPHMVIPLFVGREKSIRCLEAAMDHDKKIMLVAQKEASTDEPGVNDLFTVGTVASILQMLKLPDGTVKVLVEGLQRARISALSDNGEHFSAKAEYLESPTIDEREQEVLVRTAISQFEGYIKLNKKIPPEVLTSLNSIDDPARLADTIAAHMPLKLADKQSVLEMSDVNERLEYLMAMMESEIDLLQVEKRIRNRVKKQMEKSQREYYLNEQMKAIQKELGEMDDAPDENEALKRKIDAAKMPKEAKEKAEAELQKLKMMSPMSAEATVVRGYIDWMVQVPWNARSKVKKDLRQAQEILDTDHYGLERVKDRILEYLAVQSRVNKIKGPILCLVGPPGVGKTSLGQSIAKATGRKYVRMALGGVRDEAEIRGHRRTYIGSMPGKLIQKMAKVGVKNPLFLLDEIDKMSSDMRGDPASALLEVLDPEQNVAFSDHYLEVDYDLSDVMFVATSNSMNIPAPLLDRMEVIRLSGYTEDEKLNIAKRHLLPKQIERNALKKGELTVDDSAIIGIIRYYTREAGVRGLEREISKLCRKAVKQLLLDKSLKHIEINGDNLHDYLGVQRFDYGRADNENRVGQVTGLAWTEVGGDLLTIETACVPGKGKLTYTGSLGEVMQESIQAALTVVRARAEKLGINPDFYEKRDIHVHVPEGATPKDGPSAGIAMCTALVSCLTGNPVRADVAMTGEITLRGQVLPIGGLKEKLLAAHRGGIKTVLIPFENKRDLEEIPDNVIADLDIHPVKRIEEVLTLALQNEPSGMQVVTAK
EBV gp42 inh: EBV gp42 inhibition. Q1HVG2. Fluorescence polarization binding assay, mP read-out. inhibition, % (tested at 21.74 µM). 0.42% of 220,000 active; in the data active = inhibition above about 50%
LANA DNA inh: blocks KSHV LANA C-terminal domain binding to DNA | MBP-C-LANA/FAM-LBS DNA binding, fluorescence polarization | inhibition, % at 9 µM | 0.078% of 340,000 active | AID 504423;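 active = highest replicate inhibition at or above 60% at 9 µM, even if other replicates fall short; inactive = all replicates below 60% inhibition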
GLD-1 TGE inh: GLD-1-TGE RNA interaction inhibition (C. elegans). purified GLD-1 + fluorescein TGE RNA, fluorescence polarization. inhibition, % at 5.96 µM. 0.44% of 320,000 active. AID 2280;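 active = percent inhibition above a per-plate cutoff, the plate mean of test compounds plus 3 SD, cut at about 30% in these data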
Keap1-Nrf2 PPI: disrupts human Keap1 binding to Nrf2 peptide. Q14145. 0.15% of 340,000 active. inhibition, % at 9.4 µM. AID 504523. Keap1 Kelch-Nrf2 peptide fluorescence polarization, 1536-well; in the data active = inhibition above about 12%;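 also: human Keap1 Kelch domain with fluorescein labeled Nrf2 9mer peptide probe; higher means more block of Keap1 binding to Nrf2 peptide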
A number is an active result.

How did CCCn1nnnc1SCC(=O)NCc1cccs1 do in these assays?
LANA-H2A inh: 98; eLon inh: inactive; EBV gp42 inh: inactive; LANA DNA inh: inactive; GLD-1 TGE inh: inactive; Keap1-Nrf2 PPI: inactive

How did COc1cc(CN2C[C@@H](CO)O[C@@H](n3cnc4c(NC(C)C)ncnc43)C2)cc(OC)c1OC do in these assays?
eLon inh: inactive

Results for O=C(c1ccc(Cl)cc1)C1C2C(=O)N(c3ccccc3)C(=O)C2C2CCCN21 (stereo unspecified) ?
eLon inh: inactive; EBV gp42 inh: 81; LANA DNA inh: inactive; Keap1-Nrf2 PPI: inactive

What do the screens show for `Cc1nn(-c2cccc(C(F)(F)F)c2)c(=O)c2noc(C)c12`?
LANA-H2A inh: inactive; eLon inh: inactive; EBV gp42 inh: inactive; LANA DNA inh: inactive; GLD-1 TGE inh: inactive; Keap1-Nrf2 PPI: inconclusive

What do the screens show for `CC1CN(S(=O)(=O)c2cccc(C(=O)OCc3cc(=O)oc4cc(O)ccc34)c2)CC(C)O1` (stereo unspecified)?
LANA-H2A inh: inactive; eLon inh: inactive; LANA DNA inh: inactive; GLD-1 TGE inh: inactive; Keap1-Nrf2 PPI: inactive

Results for C[C@]12c3[nH]c4ccccc4c3CCN1C(=O)C(CC(=O)NCc1ccco1)C[C@@H]2C(=O)N1CCOCC1 (stereo partly specified) ?
LANA-H2A inh: 94.0; eLon inh: inactive; LANA DNA inh: inactive; GLD-1 TGE inh: inactive; Keap1-Nrf2 PPI: inactive

How did N#CC1=C(N)C(C#N)(C#N)[C@H](c2ccoc2)[C@H]2CN(Cc3ccccc3)CC=C12 do in these assays?
LANA-H2A inh: 23; eLon inh: inactive; EBV gp42 inh: 90; LANA DNA inh: inactive; GLD-1 TGE inh: 75; Keap1-Nrf2 PPI: inactive

What do the screens show for `CCOC(=O)C1C(=O)CC(C)(O)C(C(=O)OCC)C1/C=C/c1ccccc1` (stereo unspecified)?
LANA-H2A inh: 81.5; eLon inh: inactive; EBV gp42 inh: inactive; LANA DNA inh: inactive; Keap1-Nrf2 PPI: inactive

How did COc1ccc(/C(C)=N/Nc2nc3ccccc3n3cnnc23)cc1OC do in these assays?
LANA-H2A inh: inactive; EBV gp42 inh: inactive; GLD-1 TGE inh: inactive

What do the screens show for `O=C(C1CCN(S(=O)(=O)c2cnc[nH]2)CC1)N1CCN(c2ncccn2)CC1`?
LANA-H2A inh: 17.2; eLon inh: inactive; EBV gp42 inh: inactive; LANA DNA inh: inactive; GLD-1 TGE inh: inactive; Keap1-Nrf2 PPI: inactive

What do the screens show for `CCOCCCNC(=O)/C(C#N)=C/c1ccc([N+](=O)[O-])o1`?
LANA-H2A inh: inactive; eLon inh: inactive; EBV gp42 inh: inactive; LANA DNA inh: inactive; GLD-1 TGE inh: 46; Keap1-Nrf2 PPI: inactive

What do the screens show for `N#CC12C(N)=NC3(OCCO3)C1(C#N)C1=C(CCC1)NC2c1ccccc1` (stereo unspecified)?
LANA-H2A inh: inactive; eLon inh: inactive; EBV gp42 inh: inactive; LANA DNA inh: inactive; GLD-1 TGE inh: 63.4; Keap1-Nrf2 PPI: inactive

How did CN(C)c1ccc(O)c2c1CC1CC3[C@@H](N(C)C)C(=O)C(C(N)=O)=C(O)[C@]3(O)C(=O)C1=C2O (stereo partly specified) do in these assays?
LANA-H2A inh: inactive; eLon inh: inactive; EBV gp42 inh: inactive; LANA DNA inh: 77; GLD-1 TGE inh: inactive; Keap1-Nrf2 PPI: inactive

Results for O=C(/C=C/c1ccccc1)OCC(=O)c1ccc[nH]1 ?
LANA-H2A inh: inactive; eLon inh: inactive; LANA DNA inh: inactive; GLD-1 TGE inh: inactive; Keap1-Nrf2 PPI: inactive

How did Cc1cc(F)cc(-c2cc(C(=O)NCC3CCCCC3)[nH]n2)c1 do in these assays?
eLon inh: inactive

Results for COc1ccc(C(=O)COC(=O)C(CCSC)NS(=O)(=O)c2ccc(Cl)cc2)cc1 (stereo unspecified) ?
LANA-H2A inh: 175.5; eLon inh: inactive; EBV gp42 inh: inactive; LANA DNA inh: inactive; GLD-1 TGE inh: inactive; Keap1-Nrf2 PPI: inactive

What do the screens show for `COc1ccc2nc(N3CCCC3)c(C#N)cc2c1`?
LANA-H2A inh: inactive; eLon inh: inactive; EBV gp42 inh: 127; LANA DNA inh: inactive; GLD-1 TGE inh: 49; Keap1-Nrf2 PPI: inactive

Results for CC(=O)c1ccccc1NC(=O)COC(=O)Cc1cccc(C(F)(F)F)c1 ?
LANA-H2A inh: inactive; eLon inh: inactive; LANA DNA inh: inactive; GLD-1 TGE inh: inactive; Keap1-Nrf2 PPI: inactive

How did Cc1ccc(S(=O)(=O)n2cccc2/C=C/[N+](=O)[O-])cc1 do in these assays?
eLon inh: inactive

Results for CC(C)(C)c1cc[n+](-c2[nH]c(=O)sc2/C=N/N=C(\[O-])c2cccnc2)cc1 ?
LANA-H2A inh: inactive; eLon inh: inactive; LANA DNA inh: inactive; GLD-1 TGE inh: inactive; Keap1-Nrf2 PPI: inactive

Results for CCc1nn2c(=O)cc(COc3ccc(/C=C4\C(=N)N5N=C(C)SC5=NC4=O)cc3)nc2s1 ?
LANA-H2A inh: inactive; eLon inh: inactive; EBV gp42 inh: 73; LANA DNA inh: inactive; GLD-1 TGE inh: inactive; Keap1-Nrf2 PPI: inactive

How did O=[N+]([O-])c1ccc(-c2cn3nc(-c4ccccc4)c(-c4ccccc4)nc3n2)cc1 do in these assays?
LANA-H2A inh: inactive; eLon inh: inactive; EBV gp42 inh: 110.8; GLD-1 TGE inh: inactive

What do the screens show for `CC(=O)c1cccc(NC(=S)NC(=O)c2ccc(C)cc2Cl)c1`?
LANA-H2A inh: 36; eLon inh: inactive; EBV gp42 inh: inactive; LANA DNA inh: inactive; GLD-1 TGE inh: inactive; Keap1-Nrf2 PPI: inactive

Results for Cc1ccc(S(=O)(=O)N2CCC(C(=O)NCc3ccccc3Cl)CC2)cc1 ?
LANA-H2A inh: 93; eLon inh: inactive; EBV gp42 inh: inactive; LANA DNA inh: inactive; GLD-1 TGE inh: inactive; Keap1-Nrf2 PPI: inactive

What do the screens show for `O=C(CCNC(=O)c1ccc(Br)cc1)NCc1cccnc1`?
LANA-H2A inh: 22; eLon inh: inactive; LANA DNA inh: inactive; GLD-1 TGE inh: inactive; Keap1-Nrf2 PPI: inactive

Results for CN(C)c1ccc2c3c(cccc13)C(=O)N(c1ccccc1)C2=O ?
LANA-H2A inh: inactive; EBV gp42 inh: 102.0; GLD-1 TGE inh: 68.7

What do the screens show for `CC1(C)OC2CC3C4CCC5=CC(=O)C=CC5(C)C4(F)C(O)CC3(C)C2(C(=O)CO)O1` (stereo unspecified)?
eLon inh: inactive

Results for N#CC1=C(N)C(C#N)(C#N)C(c2cccnc2)C2COCC=C12 (stereo unspecified) ?
LANA-H2A inh: inactive; eLon inh: inactive; EBV gp42 inh: inactive; LANA DNA inh: inactive; GLD-1 TGE inh: inactive; Keap1-Nrf2 PPI: inactive

What do the screens show for `Nc1ccc2c(c1)C/C(=C/c1ccco1)C2=O`?
LANA-H2A inh: inactive; eLon inh: inactive; EBV gp42 inh: 98; LANA DNA inh: inactive; GLD-1 TGE inh: inactive; Keap1-Nrf2 PPI: inactive

Results for CSCCC(NS(=O)(=O)c1ccc2ccccc2c1)C(=O)O (stereo unspecified) ?
LANA-H2A inh: 27.5; eLon inh: inactive; EBV gp42 inh: inactive; LANA DNA inh: inactive; GLD-1 TGE inh: inactive; Keap1-Nrf2 PPI: inactive

Results for O=c1[nH]c(Nc2ccccc2)cc2ccccc12 ?
LANA-H2A inh: inactive; eLon inh: inactive; EBV gp42 inh: 71.7; LANA DNA inh: inactive; GLD-1 TGE inh: 55.2; Keap1-Nrf2 PPI: inactive

Results for COCCCn1c(=S)[nH]c(C)c(C)c1=O ?
LANA-H2A inh: inactive; eLon inh: inactive; EBV gp42 inh: inactive; LANA DNA inh: inactive; GLD-1 TGE inh: inactive; Keap1-Nrf2 PPI: inactive

Results for CCc1ccc(-c2nc(CS(=O)CC(=O)NCc3cccnc3)c(C)o2)cc1 (stereo unspecified) ?
LANA-H2A inh: inactive; eLon inh: inactive; EBV gp42 inh: inactive; LANA DNA inh: inactive; GLD-1 TGE inh: inactive; Keap1-Nrf2 PPI: inactive

How did O=C(NCc1ccncc1)[C@@H]1CCCN1C(=O)[C@H]1CCCN1C(=O)c1cccc(Cl)c1 do in these assays?
eLon inh: inactive
